TRPML1 blocker: human mucolipin-1 channel inhibition; 390,000 tested, 0.02% active; TRPML1-inducible cells, Ca2+ dye fluorescence, FDSS; hits give low values; inhibition of EC80 agonist-evoked calcium signal; activity change, negative = inhibition, % (no concentration beside the values); AID 624415; in the data active means activity change below about -50%; inconclusive means between about -30% and that limit;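 further: stimulus is agonist 54-4 at its EC80 concentration; on the % scale 0 is the no-effect control and ±100 the full control effect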
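TRPML1-DL cells, Tet-induced overnight (~16 h, 37 °C) at 1,500 cells/well, were loaded with Ca8 no-wash dye plus quencher for 45-90 min at room temperature. Compounds were pinned during FDSS kinetic reading; agonist 54-4 at EC80 (4 uM final) then added.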
PTAP TSG101 blk: blocks PTAP/TSG101 interaction to inhibit HIV-1 budding; Fluorescence polarization, FITC-PTAP peptide / Tsg101 binding; Potency, µM (doses to about 115 µM), for the others: at the top dose activity change, negative = inhibition, usual class: inhibitors; 340,000 tested, under 10 active; active means well fitted inhibition curve with a large enough effect in the main read-out, with a control signal flat, not every such curve was filed as active; inconclusive means small, poorly fitted or top-dose-only effect, or effect the other way, or a change in a side signal; inactive means no such curve, though single readings can be large or run the other way; further: potency means the concentration at half of the fitted maximal effect; % of control where 0% means no effect
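Tsg101 binding domain (10 uM final) was mixed with compound and a FITC-labeled PTAP peptide (50 nM final) in HEPES pH 7.5 buffer with NaCl, Tween 20, EDTA and TCEP; fluorescence polarization was read after 20 min at r.t.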
TRPML1 agonist: activates the human TRPML1 channel; Q9GZU1; TRPML1-expressing cells, Ca2+ dye fluorescence, FDSS; activation, % (test concentration not listed); 410,000 tested, 0.12% active; AID 624414; in the data active means activation above about 50%; inconclusive means mostly about 30% to 49%; further: 0% is about no effect
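Agonist activity was taken from a 110 s kinetic Ca2+ dye read on the FDSS after pinning compounds onto TRPML1-DL cells. The cells were seeded at 1,500/well with Tet inducer, incubated about 16 h, then dye-loaded at room temperature.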
TRHR enhancer-1: allosterically enhances the human TRH receptor; TRHR cells, fluo-8 calcium fluorescence, EC20 TRH enhancement; enhancement, % at 2 µM; AID 493056; P34981; 360,000 tested, 0.66% active; in the data active means enhancement above about 30%; further: 0% is about no effect
Target sequence (P34981 whole entry, looked up): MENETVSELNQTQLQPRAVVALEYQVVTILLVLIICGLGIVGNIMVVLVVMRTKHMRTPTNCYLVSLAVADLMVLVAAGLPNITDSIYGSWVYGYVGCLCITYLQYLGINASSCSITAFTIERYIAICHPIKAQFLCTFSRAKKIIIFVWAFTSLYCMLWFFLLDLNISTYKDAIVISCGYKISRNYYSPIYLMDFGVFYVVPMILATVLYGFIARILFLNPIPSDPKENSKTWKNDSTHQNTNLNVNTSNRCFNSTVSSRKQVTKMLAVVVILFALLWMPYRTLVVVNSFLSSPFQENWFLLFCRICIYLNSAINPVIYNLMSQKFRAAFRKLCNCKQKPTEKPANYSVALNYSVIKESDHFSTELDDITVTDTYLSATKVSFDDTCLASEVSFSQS
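Enhancer read-out: after compound pinning and an initial kinetic agonist-mode read, an EC20 of TRH (10 nM final) was injected and fluo-8 calcium signal (Ex 480/Em 530) followed at 1 s/cycle for 100 cycles in TRHR-expressing cells.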
TRHR agonist-1: TRH receptor (human) agonism; activation, % at 2 µM; P34981; TRHR cells, calcium flux fluo-8, FDSS agonist mode; 360,000 tested, 0.18% active; in the data active means activation above about 30%; further: 0% is about no effect
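Steps: seed TRHR cells overnight; add fluo-8 no-wash Ca dye, RT 30 min–1.5 h; record 10 s baseline; pin-transfer compounds; monitor fluorescence 1 cycle/s for the agonist window. Calcium increases flag candidate agonists.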
TRHR enhancer-2: confirmation of human TRH receptor allosteric enhancers. shares compounds with TRHR enhancer-1. 970 tested, under 10 active. activity change, negative = inhibition, % at 46.1 µM. TRH receptor cell assay, enhancer confirmation qHTS;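 further: compound effect scored on response to added TRH at EC20 of 10 nM; 0% is about no effect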
TRHR agonist-2: confirmation of human TRH receptor agonists; shares compounds with TRHR enhancer-1; TRHR-expressing cells, agonist activation read-out; Potency, µM (top dose mostly 46.1 µM), for inactives: top-dose activation, usual class: activators; 970 tested, 8% active; further: potency means the concentration at half of the fitted maximal effect; 0% is about no effect; nearly all actives have a fitted effect of over 75% in size
* = called active by the depositor; ? = inconclusive; . = no result given; ! = not confirmed by another sample. The list is not random: actives were taken first. Their share in the collection is about 0.81%. Unless noted, the call rests on the fitted dose curve; in most records, active means well fitted curve in the direction sought with a large enough effect; inconclusive means small, poorly fitted or top-dose-only effect, or another doubt; inactive means no such curve, though single readings can be large; an effect the other way counts as inactive or inconclusive.

SMILES	TRPML1 blocker	PTAP TSG101 blk	TRPML1 agonist	TRHR enhancer-1	TRHR agonist-1	TRHR enhancer-2	TRHR agonist-2
Clc1ccc2c(ccc[n+]2CCC2CCCCC2)c1	.	.	1	.	.	.	.
Cc1cc(Br)ccc1NC(=O)COC(=O)c1ccccc1OCC(=O)N(C)C	.	.	-1	.	.	.	.
CCC(C)N1CC(=O)N2C(c3ccc(OC)cc3OC)c3[nH]c4ccccc4c3C[C@H]2C1=O (some centres not stated)	2	-3%	0	75*	-1	1	-1%
O=c1[nH]c(N2CCN(Cc3ccccc3)CC2)nc2c1CCC2	34	-2%	2	41*	-1	-3	-1%
CCc1nnc(NC(=O)C2CCN(c3ncnc4sc(C)c(C)c34)CC2)s1	0	-1%	2	42*	0	3	5%
COC(=O)c1cc(S(=O)(=O)N2CCN(c3cccc(C)c3C)CC2)c[nH]1	46	1%	2	48*	0	-7	-1%
O=C(C[n+]1ccccc1Cl)c1ccccc1	.	.	0	.	.	.	.
CC(C)c1ccc(N(CC(=O)NCCCN2CCOCC2)S(=O)(=O)c2ccccc2)cc1	-13	-3%	0	48*	0	-2	2%
Cc1ccc(NCc2ccc(O)c3ncccc23)cc1	3	0%	1	46*	0	4	1%
CC1(c2ccc(OC(F)F)cc2)NC(=O)N(CC(=O)Nc2ccccc2)C1=O (configuration not stated)	-13	0%	?	-8	9	.	.
O=C(Nc1cccc2ncccc12)c1ccc(Cl)cc1	34	-1%	0	60*	0	2	0%
COc1cccc(NC(=O)CCN2CCOCC2)c1	-6	-9%	0	62*	0	-3	7%
CC(C)OC(=O)c1ccc(COC(=O)c2cccc(-c3nnc(-c4ccccc4)o3)c2)cc1	7	-2%	1	4	0	.	.
COc1cc2c(cc1OC)/C(=C/c1ccc(N(C)C)cc1)C=C2	.	.	1	.	.	.	.
CC(=N/O)/C(C)=N\NC(=O)c1ccccn1	0	-2%	0	60*	0	1	0%
Cc1cccc(NS(=O)(=O)c2cc3c4c(c2)CCN4C(=O)CC3)c1C	49	-7%	0	45*	0	7	-1%
O=C1c2cccnc2-c2ncccc21	11	-2%	0	-10	0	.	.
CC1=Nc2ccccc2/C1=C/c1sc(=S)n(-c2cccc(C(=O)O)c2)c1O	12	?	0	-6	29	2	21µM*
CC(=O)c1cccc(Nc2nc(N3CCOCC3)nc(N3CCOCC3)n2)c1	-8	2%	0	-8	-1	.	.
COC(=O)C1=C(C(=O)c2ccccc2)C(c2ccccc2)n2nnnc2N1 (configuration not stated)	14	-3%	0	62*	1	1	-1%
COc1ccc(CN2CCN(Cc3ccc(CO)o3)CC2CCO)cc1C (configuration not stated)	-2	-3%	0	57*	0	-1	1%
O=C(CNC(=O)c1ccncc1)OC(C(=O)Nc1cc(C(F)(F)F)ccc1Cl)c1ccccc1 (configuration not stated)	.	.	.	3	1	.	.
CN(C)c1ccc(/C=C2\CCc3ccccc32)cc1	.	.	-1	.	.	.	.
O=C(Nc1ccccc1)c1nc[nH]c1C(=O)NCc1ccccc1	6	-7%	2	-4	0	.	.
O=C(NCCc1ccc(Cl)cc1)C12CC3CC(CC(O)(C3)C1)C2	-1	-5%	-1	45*	0	0	1%
SMILES	TRPML1 blocker	PTAP TSG101 blk	TRPML1 agonist	TRHR enhancer-1	TRHR agonist-1	TRHR enhancer-2	TRHR agonist-2
Cc1cc(NC(=O)CN2C(=O)/C(=C/c3cccc(Br)c3)SC2=S)no1	46	5%	0	47*	1	7	2%
Cc1cccc(-n2ncc3c(NCCCn4ccnc4)ncnc32)c1	8	-3%	0	1	0	.	.
COc1cccc(N=C2NC(=O)/C(=C/c3cc([N+](=O)[O-])ccc3O)S2)c1	-13	13%	12	1	55*	5	?
CN1CCCc2cc3c(C(F)(F)F)cc(=O)oc3nc21	-10	?	24	2	49*	3	18µM*
CN(C)c1ccc(/C=C/c2ccnc3ccc([N+](=O)[O-])cc23)cc1	.	.	1	.	.	.	.
O=C(NCCc1csc2nc(-c3ccccc3F)nn12)c1ccccc1C(F)(F)F	-12	.	2	1	0	.	.
Cc1cc2c(s1)c1cnn(Cc3c(F)c(F)c(C)c(F)c3F)c(=O)c1n2C	.	.	.	1	0	.	.
CCn1ccnc1[C@@H]1C[C@H]2CN(Cc3ccccc3OC)C(=O)[C@]23CCCN13	18	-7%	1	46*	0	-7	0%
CC(C)(C)OC(=O)Cc1nnc(C(C(=O)OCc2ccccc2)c2ccccc2)o1 (configuration not stated)	.	.	.	0	1	.	.
CC(=O)c1cc(NC(=O)c2cccc(C(F)(F)F)c2)c(=O)oc1/C=C/N(C)C	14	?	6	.	.	.	.
COC(=O)N/N=C\c1c(C)[nH]n(-c2ccccc2)c1=O	26	1%	0	2	0	.	.
CCOC(=O)c1[nH]c(C)c(/C(O)=C2\C(=O)C(=O)N(CCN(C)C)C2c2ccco2)c1C (configuration not stated)	6	0%	0	-3	0	.	.
O=[S+]([O-])(c1ccc2c(c1)OCCO2)N1CCN([S+](=O)([O-])c2c(F)cc(F)cc2Br)CC1	.	.	.	-1	-2	.	.
O=C(N/N=C/c1cc(Cl)cc(Cl)c1O)c1ccncc1	-8	?	18	12	40*	?	21µM*
COc1ccc(NC(=O)c2ccc3ccccc3c2)cc1	3	-4%	-1	54*	-1	6	0%
CC(C)(C)OC(=O)NS(=O)(=O)NOCc1ccccc1	.	.	-1	.	.	.	.
Cc1cccc2cc3c(N)c(C(=O)N4CCc5ccccc54)sc3nc12	-25	?	11	13	53*	?	18µM*
CN1CCN(C(=S)NC(=O)c2cccc([N+](=O)[O-])c2)CC1	-2	-3%	0	50*	0	-3	-1%
COc1ccc(OC)c(CN2CCC(Cc3ccccc3)CC2)c1	-1	0%	0	3	28	-1	-1%
O=c1[nH]c(-c2ccc(O)cc2)nc2scc(-c3cccs3)c12	.	-2%	.	47*	1	4	1%
O=C(NNC(=O)c1n[nH]c2ccccc12)c1ccccc1	4	0%	0	49*	0	?	7%
O=C(CNC1=NCCS1)c1c[nH]c2ccccc12	.	.	-1	.	.	.	.
NC(=O)Nc1ccc(/C=C2\C=Cc3ccccc32)cc1	.	.	-1	.	.	.	.
COc1ccc(NS(=O)(=O)c2ccc(N3CCCC3)c(NC(=S)Nc3ccc(SC(F)F)cc3)c2)cc1	4	2%	1	65*	0	2	-1%
CCC[N+](C)(C)c1ccc(/C=C/c2ccnc3ccccc23)cc1	.	.	0	.	.	.	.
